Measurements as given in the supplement of paper PMC11732987, “Enantioselective OTUD7B fragment discovery through chemoproteomics screening and high-throughput optimisation” (Communications Chemistry, 2025).

How the values were obtained:
Assay in all cases: log2 ratio of Biotin-Ahx-Ub-VS probe labelling (fragment/DMSO); higher = less target engagement (more negative = stronger competition), active = hit call of the paper (q ≤ 0.05, log2 ratio ≤ -1)
Conditions in all cases: compound concentration: 200 uM; treatment time: 3 h
USP34 = USP34 (UniProt Q70CQ2)
USP34, sequence (Q70CQ2 whole entry, the tested form may be a part): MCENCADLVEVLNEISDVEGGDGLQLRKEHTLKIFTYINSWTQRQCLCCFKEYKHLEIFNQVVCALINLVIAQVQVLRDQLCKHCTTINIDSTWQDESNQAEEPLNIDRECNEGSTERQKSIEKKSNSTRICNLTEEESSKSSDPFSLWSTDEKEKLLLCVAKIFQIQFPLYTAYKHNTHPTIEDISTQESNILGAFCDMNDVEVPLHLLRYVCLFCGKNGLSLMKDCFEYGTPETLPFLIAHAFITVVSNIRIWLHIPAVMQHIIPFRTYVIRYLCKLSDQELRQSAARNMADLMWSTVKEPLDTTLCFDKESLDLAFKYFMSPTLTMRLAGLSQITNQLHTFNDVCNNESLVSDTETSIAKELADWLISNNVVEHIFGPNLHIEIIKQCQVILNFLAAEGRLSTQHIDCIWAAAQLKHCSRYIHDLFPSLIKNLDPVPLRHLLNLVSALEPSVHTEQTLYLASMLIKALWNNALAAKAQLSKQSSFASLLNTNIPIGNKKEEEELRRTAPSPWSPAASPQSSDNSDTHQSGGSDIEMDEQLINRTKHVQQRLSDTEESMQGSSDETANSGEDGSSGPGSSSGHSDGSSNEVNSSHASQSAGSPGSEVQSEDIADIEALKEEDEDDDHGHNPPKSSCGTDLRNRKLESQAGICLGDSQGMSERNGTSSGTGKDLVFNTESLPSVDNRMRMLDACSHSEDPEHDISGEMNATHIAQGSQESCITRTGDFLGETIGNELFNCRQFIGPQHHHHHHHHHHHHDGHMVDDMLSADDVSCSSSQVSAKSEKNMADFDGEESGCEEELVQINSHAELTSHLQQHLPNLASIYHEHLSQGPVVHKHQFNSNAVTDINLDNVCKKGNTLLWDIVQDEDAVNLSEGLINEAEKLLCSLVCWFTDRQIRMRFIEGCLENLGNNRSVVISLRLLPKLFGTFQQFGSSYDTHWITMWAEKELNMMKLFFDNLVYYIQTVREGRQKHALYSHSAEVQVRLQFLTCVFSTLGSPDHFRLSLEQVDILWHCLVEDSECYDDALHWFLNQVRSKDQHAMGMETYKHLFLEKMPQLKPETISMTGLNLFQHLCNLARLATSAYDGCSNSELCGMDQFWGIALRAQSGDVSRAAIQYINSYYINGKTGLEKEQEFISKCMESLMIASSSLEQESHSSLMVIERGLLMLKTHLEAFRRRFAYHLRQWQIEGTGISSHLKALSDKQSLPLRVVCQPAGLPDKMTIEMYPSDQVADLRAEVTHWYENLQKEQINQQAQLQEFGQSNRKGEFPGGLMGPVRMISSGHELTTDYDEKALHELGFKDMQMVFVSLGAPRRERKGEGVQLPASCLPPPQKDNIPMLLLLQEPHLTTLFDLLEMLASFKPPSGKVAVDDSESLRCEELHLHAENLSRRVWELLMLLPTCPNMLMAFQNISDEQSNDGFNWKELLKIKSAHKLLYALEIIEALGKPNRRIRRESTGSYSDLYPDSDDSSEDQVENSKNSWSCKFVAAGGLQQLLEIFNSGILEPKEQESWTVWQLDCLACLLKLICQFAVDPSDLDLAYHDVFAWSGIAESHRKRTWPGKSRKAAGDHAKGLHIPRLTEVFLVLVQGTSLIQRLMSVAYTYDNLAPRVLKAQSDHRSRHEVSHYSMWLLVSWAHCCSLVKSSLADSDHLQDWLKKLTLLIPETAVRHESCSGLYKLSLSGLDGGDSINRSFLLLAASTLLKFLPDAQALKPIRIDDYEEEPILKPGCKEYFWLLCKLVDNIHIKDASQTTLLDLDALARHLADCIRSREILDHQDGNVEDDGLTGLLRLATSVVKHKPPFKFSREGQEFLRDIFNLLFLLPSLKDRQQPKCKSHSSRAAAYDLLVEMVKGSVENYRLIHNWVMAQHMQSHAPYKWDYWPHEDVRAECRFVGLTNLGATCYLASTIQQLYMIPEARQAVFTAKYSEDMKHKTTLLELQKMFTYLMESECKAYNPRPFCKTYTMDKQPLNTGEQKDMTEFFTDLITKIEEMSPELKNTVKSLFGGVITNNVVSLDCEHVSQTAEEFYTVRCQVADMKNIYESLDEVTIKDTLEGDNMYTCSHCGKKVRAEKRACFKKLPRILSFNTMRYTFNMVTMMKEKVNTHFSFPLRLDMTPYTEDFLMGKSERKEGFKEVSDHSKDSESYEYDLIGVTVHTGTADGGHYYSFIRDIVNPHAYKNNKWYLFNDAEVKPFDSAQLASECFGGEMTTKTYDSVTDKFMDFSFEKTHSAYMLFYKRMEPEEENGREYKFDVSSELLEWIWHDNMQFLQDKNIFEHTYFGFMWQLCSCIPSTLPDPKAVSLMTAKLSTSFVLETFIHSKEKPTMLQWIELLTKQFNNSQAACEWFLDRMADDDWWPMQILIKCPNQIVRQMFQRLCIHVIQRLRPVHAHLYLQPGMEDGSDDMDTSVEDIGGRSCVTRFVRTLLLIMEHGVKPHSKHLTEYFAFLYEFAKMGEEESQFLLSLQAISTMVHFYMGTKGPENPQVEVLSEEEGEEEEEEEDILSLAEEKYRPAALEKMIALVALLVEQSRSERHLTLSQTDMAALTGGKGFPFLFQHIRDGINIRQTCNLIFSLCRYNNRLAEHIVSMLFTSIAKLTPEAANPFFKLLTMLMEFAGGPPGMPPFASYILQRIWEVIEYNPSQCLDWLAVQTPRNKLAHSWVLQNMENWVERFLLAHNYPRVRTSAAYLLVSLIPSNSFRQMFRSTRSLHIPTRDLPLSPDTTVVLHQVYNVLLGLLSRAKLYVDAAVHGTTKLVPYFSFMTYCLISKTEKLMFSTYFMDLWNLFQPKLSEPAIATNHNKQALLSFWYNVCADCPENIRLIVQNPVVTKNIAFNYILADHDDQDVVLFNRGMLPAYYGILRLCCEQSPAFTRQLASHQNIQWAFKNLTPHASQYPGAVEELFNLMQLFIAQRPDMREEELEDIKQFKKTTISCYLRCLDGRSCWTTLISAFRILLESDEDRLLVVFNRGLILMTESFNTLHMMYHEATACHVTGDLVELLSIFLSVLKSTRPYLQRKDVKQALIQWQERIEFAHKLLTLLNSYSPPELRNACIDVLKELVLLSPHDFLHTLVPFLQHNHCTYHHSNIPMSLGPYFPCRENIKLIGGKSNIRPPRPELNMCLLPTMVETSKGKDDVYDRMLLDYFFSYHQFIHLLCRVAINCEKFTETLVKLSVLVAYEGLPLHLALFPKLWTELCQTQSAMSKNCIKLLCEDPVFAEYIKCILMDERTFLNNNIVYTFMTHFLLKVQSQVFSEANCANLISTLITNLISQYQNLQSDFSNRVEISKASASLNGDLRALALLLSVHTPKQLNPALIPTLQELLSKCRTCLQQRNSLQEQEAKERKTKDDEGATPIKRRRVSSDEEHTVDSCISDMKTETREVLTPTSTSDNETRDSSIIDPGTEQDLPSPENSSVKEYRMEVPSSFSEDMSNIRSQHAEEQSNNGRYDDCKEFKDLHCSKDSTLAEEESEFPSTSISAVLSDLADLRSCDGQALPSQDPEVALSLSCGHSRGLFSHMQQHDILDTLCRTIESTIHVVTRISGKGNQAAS
Procedure, shortened: (§1)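 HEK293T lysate, 495 µg per sample in Tris/CHAPS/IGEPAL buffer with protease inhibitors, was treated in triplicate with fragment at 200 µM or vehicle for 3 h and then with Biotin-Ahx-Ub-VS at 0.5 µM final for 1 h. Labelled DUBs were NeutrAvidin-enriched, digested with LysC and trypsin, and run by diaPASEF LC-MS/MS. Spectronaut label-free quantities were global-median-normalised, and values are average log2 fragment/vehicle ratios by unpaired t-test on proteins with ≥2 unique peptides.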

USP36 = target: T1, USP36 (UniProt Q9P275)
T1 sequence (whole entry): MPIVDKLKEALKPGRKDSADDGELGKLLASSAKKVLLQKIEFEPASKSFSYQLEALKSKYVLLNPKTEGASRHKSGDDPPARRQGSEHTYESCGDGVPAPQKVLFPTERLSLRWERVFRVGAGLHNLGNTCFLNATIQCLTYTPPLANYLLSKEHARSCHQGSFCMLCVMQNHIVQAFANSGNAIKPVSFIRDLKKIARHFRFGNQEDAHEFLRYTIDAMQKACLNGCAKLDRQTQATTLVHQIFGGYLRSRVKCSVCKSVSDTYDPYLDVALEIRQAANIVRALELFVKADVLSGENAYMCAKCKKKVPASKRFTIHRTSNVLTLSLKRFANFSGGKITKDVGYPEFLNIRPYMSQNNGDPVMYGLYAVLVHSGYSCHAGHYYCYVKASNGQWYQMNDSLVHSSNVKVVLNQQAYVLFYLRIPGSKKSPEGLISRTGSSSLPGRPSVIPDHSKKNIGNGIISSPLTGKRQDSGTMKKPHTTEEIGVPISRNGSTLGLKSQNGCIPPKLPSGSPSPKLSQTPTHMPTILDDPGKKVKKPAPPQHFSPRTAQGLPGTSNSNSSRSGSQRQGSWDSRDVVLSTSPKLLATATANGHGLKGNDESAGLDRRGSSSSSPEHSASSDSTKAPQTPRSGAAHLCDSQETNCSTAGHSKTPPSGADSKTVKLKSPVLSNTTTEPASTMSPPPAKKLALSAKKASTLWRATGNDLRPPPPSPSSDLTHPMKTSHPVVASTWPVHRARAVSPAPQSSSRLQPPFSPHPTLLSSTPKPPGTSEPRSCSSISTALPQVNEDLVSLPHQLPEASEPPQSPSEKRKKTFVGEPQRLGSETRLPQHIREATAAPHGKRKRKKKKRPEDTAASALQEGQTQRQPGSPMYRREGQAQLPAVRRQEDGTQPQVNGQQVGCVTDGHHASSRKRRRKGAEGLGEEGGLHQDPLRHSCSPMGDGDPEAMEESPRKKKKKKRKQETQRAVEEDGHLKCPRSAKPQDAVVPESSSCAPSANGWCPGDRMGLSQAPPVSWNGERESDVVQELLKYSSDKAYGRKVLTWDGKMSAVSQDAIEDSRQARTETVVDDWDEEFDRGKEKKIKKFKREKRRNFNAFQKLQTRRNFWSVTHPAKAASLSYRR
Procedure, shortened: as §1

USP38 = target: T2, USP38 (UniProt Q8NB14)
T2 sequence (whole entry): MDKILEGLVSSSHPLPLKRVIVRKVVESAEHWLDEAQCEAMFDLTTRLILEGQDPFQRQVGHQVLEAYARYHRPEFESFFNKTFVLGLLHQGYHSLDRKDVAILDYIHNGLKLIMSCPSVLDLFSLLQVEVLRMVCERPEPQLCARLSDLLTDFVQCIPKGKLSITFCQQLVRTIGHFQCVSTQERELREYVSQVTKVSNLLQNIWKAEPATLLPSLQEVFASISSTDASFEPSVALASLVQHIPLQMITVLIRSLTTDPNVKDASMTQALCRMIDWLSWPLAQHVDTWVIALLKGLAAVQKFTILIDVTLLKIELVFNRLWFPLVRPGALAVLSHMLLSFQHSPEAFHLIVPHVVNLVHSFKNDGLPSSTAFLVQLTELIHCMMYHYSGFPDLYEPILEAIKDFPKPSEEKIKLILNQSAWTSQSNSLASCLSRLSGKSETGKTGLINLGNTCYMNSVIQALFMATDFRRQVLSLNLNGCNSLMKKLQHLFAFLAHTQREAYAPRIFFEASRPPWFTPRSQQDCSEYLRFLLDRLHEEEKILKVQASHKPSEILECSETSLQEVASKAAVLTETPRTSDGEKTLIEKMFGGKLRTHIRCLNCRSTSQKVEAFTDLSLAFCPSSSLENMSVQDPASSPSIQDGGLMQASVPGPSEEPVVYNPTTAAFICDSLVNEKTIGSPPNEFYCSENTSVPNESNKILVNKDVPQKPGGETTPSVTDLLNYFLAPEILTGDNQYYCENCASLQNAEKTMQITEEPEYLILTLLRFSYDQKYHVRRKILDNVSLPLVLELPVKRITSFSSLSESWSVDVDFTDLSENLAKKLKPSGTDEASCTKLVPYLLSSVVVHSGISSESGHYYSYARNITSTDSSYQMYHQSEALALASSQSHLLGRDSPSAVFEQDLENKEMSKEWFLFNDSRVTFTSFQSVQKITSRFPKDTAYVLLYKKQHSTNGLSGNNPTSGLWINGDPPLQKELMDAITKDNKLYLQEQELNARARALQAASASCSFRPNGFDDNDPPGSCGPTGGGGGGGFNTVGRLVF
Procedure, shortened: as §1

USP39 = target: T3, USP39 (UniProt Q53GS9)
T3 sequence (whole entry): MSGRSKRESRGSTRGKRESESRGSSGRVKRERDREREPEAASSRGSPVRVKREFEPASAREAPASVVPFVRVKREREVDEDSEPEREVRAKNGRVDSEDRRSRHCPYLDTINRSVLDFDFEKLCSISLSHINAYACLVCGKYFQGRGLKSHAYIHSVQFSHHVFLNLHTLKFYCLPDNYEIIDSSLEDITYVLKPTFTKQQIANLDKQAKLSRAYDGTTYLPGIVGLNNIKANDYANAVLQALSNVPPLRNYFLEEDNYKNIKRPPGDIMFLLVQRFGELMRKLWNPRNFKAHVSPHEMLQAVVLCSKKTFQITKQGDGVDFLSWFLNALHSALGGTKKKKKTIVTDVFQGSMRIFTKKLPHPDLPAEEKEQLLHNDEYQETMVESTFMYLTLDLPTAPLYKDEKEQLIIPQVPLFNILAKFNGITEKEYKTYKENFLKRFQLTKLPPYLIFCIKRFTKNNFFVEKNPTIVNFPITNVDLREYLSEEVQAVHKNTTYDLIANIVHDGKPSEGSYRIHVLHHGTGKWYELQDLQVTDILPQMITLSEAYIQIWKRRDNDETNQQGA
Procedure, shortened: as §1

USP4 = target: T4, USP4 (UniProt Q13107)
T4 sequence (whole entry): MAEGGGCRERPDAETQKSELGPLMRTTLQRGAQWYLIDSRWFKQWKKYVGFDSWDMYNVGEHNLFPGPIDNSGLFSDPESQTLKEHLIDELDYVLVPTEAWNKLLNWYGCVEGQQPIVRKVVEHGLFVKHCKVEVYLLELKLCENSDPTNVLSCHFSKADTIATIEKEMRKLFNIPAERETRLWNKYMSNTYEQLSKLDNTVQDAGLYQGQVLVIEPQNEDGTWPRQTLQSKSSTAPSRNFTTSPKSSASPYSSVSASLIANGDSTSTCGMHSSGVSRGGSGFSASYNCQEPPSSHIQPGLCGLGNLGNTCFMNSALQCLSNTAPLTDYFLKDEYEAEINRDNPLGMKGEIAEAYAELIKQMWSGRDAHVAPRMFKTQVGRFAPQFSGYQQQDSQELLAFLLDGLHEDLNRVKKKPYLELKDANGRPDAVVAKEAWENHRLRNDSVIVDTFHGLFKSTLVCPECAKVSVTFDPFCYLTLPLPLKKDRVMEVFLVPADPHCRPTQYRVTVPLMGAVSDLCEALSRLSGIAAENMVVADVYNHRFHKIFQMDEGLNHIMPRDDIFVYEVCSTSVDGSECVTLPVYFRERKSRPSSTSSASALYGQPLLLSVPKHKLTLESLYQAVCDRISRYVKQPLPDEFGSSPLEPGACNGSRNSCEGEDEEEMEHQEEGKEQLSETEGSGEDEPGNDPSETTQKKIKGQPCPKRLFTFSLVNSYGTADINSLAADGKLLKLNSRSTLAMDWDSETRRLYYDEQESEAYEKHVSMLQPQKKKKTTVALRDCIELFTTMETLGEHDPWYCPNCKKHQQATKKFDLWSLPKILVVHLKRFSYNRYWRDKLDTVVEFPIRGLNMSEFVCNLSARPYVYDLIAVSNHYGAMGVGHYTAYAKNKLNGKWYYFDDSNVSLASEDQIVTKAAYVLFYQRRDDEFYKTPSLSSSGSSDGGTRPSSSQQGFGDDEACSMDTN
Procedure, shortened: as §1

Measured: log2 ratio of Biotin-Ahx-Ub-VS probe labelling

N#Cc1cnn(-c2ccccc2)c1NC(=O)CCl
inactive: USP34 0.0145 | USP36 -0.28 | USP38 -0.229 | USP39 -0.0134 | USP4 -0.24
